# Only some compounds are listed: those with a hit (about 10% of all), similar ones and a draw of the others.
# G9a block – blocks human histone lysine methyltransferase G9a. Q96KQ7. 8.8% of 350,000 active. Potency, µM (doses to about 102 µM), actives largely listed as inhibitors. G9a H3K9 monomethylation, AlphaScreen, 2 h; note: nearly all actives have a fitted effect of over 75% in size
# Target sequence (Q96KQ7 913-1193 limits assumed): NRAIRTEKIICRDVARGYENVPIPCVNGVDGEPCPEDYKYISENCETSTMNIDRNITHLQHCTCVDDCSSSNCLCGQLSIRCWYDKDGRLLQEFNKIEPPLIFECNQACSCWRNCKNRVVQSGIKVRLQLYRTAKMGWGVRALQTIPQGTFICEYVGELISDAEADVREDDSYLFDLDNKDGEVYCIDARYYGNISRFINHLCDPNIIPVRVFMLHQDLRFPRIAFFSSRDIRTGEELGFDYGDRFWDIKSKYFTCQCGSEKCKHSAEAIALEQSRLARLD
#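 G9a (20 nM) was preincubated 15 min with compound, then reacted 2 h at room temperature with 500 nM biotin-H3K9 peptide and 20 µM SAM. Monomethyl-H3K9 detected by AlphaScreen using anti-H3K9me1 antibody.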
# JMJD2A Tudor – JMJD2A Tudor domain (human) inhibition; O75164; AlphaScreen JMJD2A-Tudor / H3K4me3 peptide binding; Potency, µM (titrated, usually from 114 µM), usual class: inhibitors; 4.4% of 390,000 active; AID 504339; note: nearly all actives have a fitted effect of over 50% in size
# Six1-Eya2 inh – blocks human Six1 binding to Eya2; Q15475+O00167; AlphaScreen GST-Six1/His-Eya2 binding, biochemical; active compounds read low; activity change, % (no concentration beside the values); 0.56% of 360,000 active; in the data active = activity change below about -65%; inconclusive = mostly about -30% to -63%
#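 Six1/Eya2 binding was read as AlphaScreen signal after compounds were pinned into GST-Six1 plus His-tagged Eya2 (5X stock 250/500 nM) in pH 8.0 Tris/NaCl/TCEP buffer, beads added, then incubated 1 h, 37 C, dark.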
# BAZ2B block – BAZ2B (human) inhibition; 4.4% of 360,000 active; Potency, µM (highest dose often 114 µM), usual class: inhibitors; AlphaScreen BAZ2B-H3K14Ac peptide displacement; note: nearly all actives have a fitted effect of over 60% in size
#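 In this displacement format the biotinylated H3(5-23) peptide acetylated at Lys14 serves as ligand at 50 nM, with BAZ2B at 50 nM in PBS pH 7.4 containing 0.01% Tween-20. Donor and acceptor beads are 10 ug/mL final.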
# CtBP-E1A blk – CtBP/E1A binding inhibition; AlphaScreen GST-E1A/His-CtBP binding, 1536-well; active compounds read low; activity change, % (no concentration beside the values); 0.49% of 340,000 active; in the data active = activity change below about -65%; inconclusive = mostly about -30% to -63%
#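 Homogeneous bead-based format: GST-tagged E1A captured on glutathione donor beads, His-tagged CtBP on nickel acceptor beads; compounds precede bead addition by 2 h at 37 °C.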
# HP1b binding inh – blocks HP1-beta chromodomain binding to methylated histone tails | Potency, µM (top dose mostly 114 µM), usual class: inhibitors | AID 540317 | P83916 | AlphaScreen HP1-beta / biotin-H3K9me3 peptide binding | 0.56% of 390,000 active; note: nearly all actives have a fitted effect of over 70% in size
# Target sequence (P83916 whole entry, looked up): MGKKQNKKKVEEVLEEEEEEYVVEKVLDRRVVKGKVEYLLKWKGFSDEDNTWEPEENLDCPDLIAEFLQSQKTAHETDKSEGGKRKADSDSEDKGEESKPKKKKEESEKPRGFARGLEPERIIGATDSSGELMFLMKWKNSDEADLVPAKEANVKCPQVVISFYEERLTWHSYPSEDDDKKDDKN
#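 Compound inhibition of the preformed complex between 50 nM HP1-beta and 50 nM biotinylated H3K9me3 peptide was read by AlphaScreen. Buffer was PBS pH 7.4 with 0.01% Tween-20. Incubations ran 30 min at room temperature, with 10 ug/mL donor/acceptor beads.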
# A number is an active result; 0 = inactive; ? = inconclusive; - = no result shown; [ ] = remark or other dose. Unless noted, calls come from the whole dose curve; as a rule, active = well fitted inhibition curve with a large enough effect; inconclusive = small, poorly fitted or top-dose-only effect; inactive = no such curve, though single readings can be large or run the other way.
SMILES,G9a block,JMJD2A Tudor,Six1-Eya2 inh,BAZ2B block,CtBP-E1A blk,HP1b binding inh
NC(=O)C1CCN(CC(=O)Nc2cc(S(=O)(=O)N3CCOCC3)ccc2N2CCCC2)CC1,20µM,0,0,0,-,0
Cc1ccnc(N=O)c1,-,20µM,0,-,0,?
CCNC(=S)N/N=C/c1cc(C)n(-c2ccc(Cl)cc2)c1C,?,50µM,0,28µM,0,?
Cc1ccc(N(C(=O)CCl)C(C(=O)NC2CCCCC2)c2cccnc2)cc1C (centres undefined),0,0,0,0,0,0
COc1ccc(-c2noc(-c3ccc(N4CCCC4)c([N+](=O)[O-])c3)n2)cc1,0,0,-,0,-,0
COc1ccc(CNC(=O)C(C#N)c2nc3ccccc3nc2N2CCN(C)CC2)cc1 (centres undefined),?,71µM,0,50µM,0,?
COc1ccc(NS(=O)(=O)c2cc(-c3cnc(C4CC4)o3)ccc2C)cc1,50µM,?,0,?,-,0
CCN(CC)S(=O)(=O)c1cccc(-c2n[nH]c(=S)n2/N=C/c2ccc(OC)cc2)c1,?,?,0,0,0,0
CC(=O)c1c(C)[nH]c(C(=O)OCC(=O)c2ccc(C)s2)c1C,0[2.33 µM],0,0,56µM,0,0
COc1ccc(C(=O)NCc2nnc(SC)n2Cc2ccccc2)cc1,0,?,0,-,0,0
Cc1ccccc1C([O-])=Nc1ccc[n+](-c2nc3ccccc3nc2NS(=O)(=O)c2ccccc2)c1,?,?,0,0,0,0
O=c1[nH][nH]cc1C=Nc1ccc(Cl)cc1Cl,0,0,0,?,0,0
COc1ccc(C2NCCc3c2[nH]c2ccccc32)cc1CSc1nc2ccccc2s1 (centres undefined),8.9µM,25µM,0,45µM,0,?
CCSc1nc(=S)cc(C)[nH]1,10µM,0,0,0,-,0
COc1ccc(-c2ncccc2O)cc1,0,0,0,0,0,0
CCOC(=O)N1CCN(C(=O)CN(c2ccccc2)S(C)(=O)=O)CC1,0,0[11.4 µM],0,0,-,0
O=C(CSc1nnc(SCc2cccc3ccccc23)s1)Nc1ccc(C(=O)O)cc1,?,12.6µM,0,?,0,?
COc1cc([C@@H]2Nc3c(F)cccc3[C@@H]3C=CC[C@@H]32)cc(Br)c1OC,0,0,-,0,-,0
COC(=O)N1CCC2(CC1)CN(c1ccccn1)C2,0[12.7 µM],-,-,-,-,-
CCOC(=O)[C@]12CCC=C1N(Cc1ccc(Cl)cc1Cl)C(=O)[C@H](CC(=O)NCc1cccc3ccccc13)C2,-,-,0,-,0,-
O=C1/C(=C\c2cccc([N+](=O)[O-])c2O)SC(=S)N1Cc1ccccc1,2µM,8.9µM,?,2µM,0,?
C=CCn1c(SCC(=O)c2cccs2)nc2sc(C)cc2c1=O,0[12.7 µM],0,0,0,0,0
COc1ccc(NC(=O)N(C)C[C@@H]2OCc3cnnn3CCCC(=O)N([C@@H](C)CO)C[C@H]2C)cc1,-,-,0,-,0,-
CCCCC(=O)Nc1cc([N+](=O)[O-])ccc1Cl,0,0,0,0,0,0
CCOc1cc(/C=N/N=C2/NC(=O)C(CC(=O)O)S2)ccc1OCc1ccc(Cl)cc1 (centres undefined),0,50µM,0,56µM,0,0
SMILES,G9a block,JMJD2A Tudor,Six1-Eya2 inh,BAZ2B block,CtBP-E1A blk,HP1b binding inh
CCC(=O)N1CCc2cc(S(=O)(=O)NC(Cc3ccccc3)C(=O)Nc3ccc(C)cc3)ccc21 (centres undefined),0,0,-,-,-,0
COc1ccc(Nc2c(-c3ccc(C)cc3)nc3cnccn23)cc1,50µM,45µM,0,?,-,0
O=C(c1noc2c1CCCC2)N1CCCC(N2CCN(c3ccccc3F)CC2)C1 (centres undefined),0,0,0,0,0,0
CN(C(=O)COC(=O)CCc1c[nH]c2ccccc12)C(c1ccccc1)c1ccccc1,13µM,?,0,?,0,0
CCOC(=O)C1C(C(=O)OC)=C(CC(C)C)c2ccccc2N1S(=O)(=O)C(F)(F)F (centres undefined),0,-,-,-,-,-
CSCC[C@H](NC(=O)N1CCn2c1nc1ccccc12)C(=O)NC1CC1,0,0,0,0,-,0
CCc1nn(CCCC(=O)NCc2ccc(OC)c(OC)c2)c(=O)c2cc3occc3n12,0,0,-,0,-,0
O=C(NNc1ncc(C(F)(F)F)cc1Cl)c1ccc(Cl)c(Cl)c1,0,0,0,0,0,0
CSc1nc(-c2ccco2)nn1S(=O)(=O)c1ccccc1,20µM,-,-,?,-,-
Cc1cc(/C=N/n2cnnc2)c(C)n1-c1ccc(OCc2ccc(Cl)cc2Cl)cc1,0[12.7 µM],56µM,0,40µM,0,?
Cn1cnnc1SCC(=O)c1cc2ccccc2o1,?,0,0,0,-,0
CCc1ccc(NC(=O)CSc2nc3n[nH]c(C)c3c(=N)n2-c2ccc(C)cc2)cc1,0,0,-,?,-,0
O=C(CNc1ccc(Cl)cc1)NNC(=S)NCc1ccccc1,50µM,?,0,0,0,0
CCN1CCN(c2cc3c(cc2F)c(=O)c(C(=O)O)cn3C2CC2)CC1,32µM,0,0,?,0,0
OCCC#Cc1c(-c2ccsc2)sc2ccccc12,11µM,0,0,0,0,0
CC1CCc2[nH]c3ccc(C(=O)N(C)CC(=O)Nc4ccccc4Br)cc3c2C1 (centres undefined),45µM,?,0,?,0,0
OCC1(CO)COC(C(Cl)(Cl)Cl)OC1,0[12.7 µM],-,-,-,-,-
O=[N+]([O-])c1ccc(S(=O)(=O)NN=Cc2ccc3c(c2)OCO3)cc1,-,0,0,-,0,0
Clc1ccccc1N=Nc1ccccn1,-,?,?,-,0,0
Cc1ccc(C(=O)N2Cc3ccccc3CC2C(=O)O)cc1 (centres undefined),35µM,?,0,0,0,0
O=C(NCCS(=O)(=O)N1CCN(c2cccc(Cl)c2)CC1)c1ccco1,0[0.501 µM],0,0,0,0,0
NCC1OC(OC2C(N)CC(N)[C@@H](O)[C@@H]2OC2O[C@H](CO)[C@@H](O[C@@H]3OC(CN)C(O)C(O)C3N)C2O)C(N)C(O)C1O (some centres undefined),0[2.33 µM],-,-,-,-,-
Cc1nc(SCC(=O)Nc2cccnc2Cl)nc(C)c1C,40µM,0,0,0,0,0
O=C(CCCl)Nc1cccc2cccnc12,-,79µM,-,-,-,0
C=Cc1ccc(Cn2c(=O)n(-c3ccc(C)cc3)c(=O)c3c2c2cc(OC)ccc2n3C)cc1,?,0,-,0,-,0
Clc1ccc(-c2nnc3sc(Cc4cccs4)nn23)cc1,35.5µM,0,0,0,0,0
COc1ccc(/C=N/N2CCN(C3c4ccccc4-c4ccccc43)CC2)cc1OC,0,0,0,0,0,0
Cc1ccc(SCC(=O)N(C)C2CCS(=O)(=O)C2)cc1 (centres undefined),0,0,0,0,0,0
Cc1ccc(Cl)c(OCCCN(C)Cc2ccccc2)c1,1.8µM,1.1µM,0,32µM,0,45µM
CC(C)(C)c1ccc(CC(=O)N2CCC2(C)C(=O)NS(=O)(=O)c2ccc(Cl)s2)cc1 (centres undefined),-,-,0,-,0,-

# Screening data deposited in PubChem BioAssay by National Center for Advancing Translational Sciences (NCATS).
